Several values for one entry are separate records, joined by “and”; a condition that tells them apart may be missing. Identical values can stand only once. Inconclusive results are not listed. A structure can be active in one record and inactive in another. Activity calls are given as the source filed them. How the source made its calls, unless noted: active means hit-call score of the fitted dose curve at least 0.9, where 1 is the maximum; inactive means score below 0.9.
Assays:
[1] = ATG_PBREM_CIS: Attagene CIS-FACTORIAL HepG2 Assay for human Phenobarbital-responsive Enhancer Module (PBREM) (AID 2282955); details: HepG2 PBREM cis-reporter, Attagene multiplexed transcription; actives raise or lower the signal
Procedure, shortened: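 Cells were transfected with cis-element reporter units and treated for 24 h, after which RNA was extracted and reporter transcripts measured by RT-PCR and capillary electrophoresis.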

[2] = biological target: Paired box protein Pax-6 (Homo sapiens) (UniProt P26367); test: ATG_Pax6_CIS: Attagene CIS-FACTORIAL HepG2 Assay for human Paired Box 6 (PAX6) (AID 2282956); details: HepG2 CIS-FACTORIAL PAX6 reporter transcription, RNA readout; actives raise or lower the signal
Sequence of Paired box protein Pax-6 (Homo sapiens) (P26367 whole entry, looked up): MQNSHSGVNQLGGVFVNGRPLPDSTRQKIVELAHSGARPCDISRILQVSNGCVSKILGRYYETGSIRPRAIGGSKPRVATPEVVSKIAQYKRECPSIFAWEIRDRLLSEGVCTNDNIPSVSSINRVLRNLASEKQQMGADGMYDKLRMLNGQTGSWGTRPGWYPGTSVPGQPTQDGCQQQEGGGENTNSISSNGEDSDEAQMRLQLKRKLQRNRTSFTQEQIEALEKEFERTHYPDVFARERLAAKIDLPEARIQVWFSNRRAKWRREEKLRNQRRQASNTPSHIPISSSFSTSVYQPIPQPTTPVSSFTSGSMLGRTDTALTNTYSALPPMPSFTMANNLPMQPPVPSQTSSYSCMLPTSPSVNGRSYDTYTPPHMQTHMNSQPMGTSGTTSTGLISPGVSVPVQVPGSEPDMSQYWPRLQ
Procedure, shortened: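 HepG2 cells transiently transfected with cis-promoter-driven multiplexed reporter units sensing endogenous transcription factor activity; 24 h chemical exposure. Reporter mRNA quantified by RT-PCR, 6-FAM labelling, HpaI digestion and capillary electrophoresis; bidirectional fit versus DMSO baseline.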

[3] = ATG_PXRE_CIS: Attagene CIS-FACTORIAL HepG2 Assay for human Pregnane X Receptor Element (PXRE) (AID 2282957); details: HepG2 Attagene CIS-FACTORIAL PXRE reporter, mRNA; actives raise or lower the signal
Procedure, shortened: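 Multiplexed cis-reporter assay in transiently transfected human HepG2 cells; 24 h chemical exposure. Reporter transcripts quantified by RT-PCR with fluorescent labeling and capillary electrophoresis.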

[4] = ATG_PPRE_CIS: Attagene CIS-FACTORIAL HepG2 Assay for human Peroxisome Proliferator-activated Response Element (PPRE) (AID 2282958); details: HepG2 PPRE cis-element reporter, Attagene transcription factor profiling; actives raise or lower the signal
Procedure, shortened: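 In this cell-based multiplex, a PPRE cis element drives a reporter sequence in transiently transfected HepG2 cells. Following 24 h treatment, labeled cDNA amplicons are sized and quantified by capillary electrophoresis, with DMSO defining baseline.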

[5] = ATG_RORE_CIS: Attagene CIS-FACTORIAL HepG2 Assay for human RAR-related Orphan Receptor Element (RORE) (AID 2282959); details: HepG2 Attagene cis-factorial RORE reporter, mRNA; actives raise or lower the signal
Procedure, shortened: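 Endogenous factor activity at a cis response element is read as reporter transcript levels in HepG2 cells, 24 h post-dose. Transcripts are quantified by RT-PCR with capillary electrophoresis, and data fitted in both directions against DMSO.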

[6] = biological target: Transcription factor Sp1 (Homo sapiens) (UniProt P08047); test: ATG_Sp1_CIS: Attagene CIS-FACTORIAL HepG2 Assay for human Specificity Protein 1 (Sp1) (AID 2282961); details: HepG2 Sp1 cis-reporter transcription, actives raise or lower the signal
Sequence of Transcription factor Sp1 (Homo sapiens) (P08047 whole entry, looked up): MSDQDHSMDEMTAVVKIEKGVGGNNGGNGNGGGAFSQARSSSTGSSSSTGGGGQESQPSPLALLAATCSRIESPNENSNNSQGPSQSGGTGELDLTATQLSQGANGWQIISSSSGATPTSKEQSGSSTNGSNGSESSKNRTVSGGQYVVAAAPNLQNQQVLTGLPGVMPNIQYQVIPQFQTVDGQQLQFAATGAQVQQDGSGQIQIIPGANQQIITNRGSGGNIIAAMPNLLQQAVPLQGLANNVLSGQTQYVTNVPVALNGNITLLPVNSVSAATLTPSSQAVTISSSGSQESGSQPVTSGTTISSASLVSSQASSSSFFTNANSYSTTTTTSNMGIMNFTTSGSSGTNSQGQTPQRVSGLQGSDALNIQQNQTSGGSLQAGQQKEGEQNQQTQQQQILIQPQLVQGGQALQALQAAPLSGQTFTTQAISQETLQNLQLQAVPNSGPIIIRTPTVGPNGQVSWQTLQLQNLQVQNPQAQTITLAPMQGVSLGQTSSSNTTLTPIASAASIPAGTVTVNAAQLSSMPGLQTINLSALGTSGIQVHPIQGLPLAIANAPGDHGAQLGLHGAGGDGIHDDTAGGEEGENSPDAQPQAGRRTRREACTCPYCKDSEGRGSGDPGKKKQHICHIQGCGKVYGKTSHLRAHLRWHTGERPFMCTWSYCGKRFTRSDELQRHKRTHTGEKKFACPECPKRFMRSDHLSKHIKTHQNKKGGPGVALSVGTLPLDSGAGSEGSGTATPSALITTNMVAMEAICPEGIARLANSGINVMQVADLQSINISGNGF
Procedure, shortened: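 Cells: HepG2, transiently transfected with cis-regulated multiplexed reporters. Exposure: 24 h. Detection: reporter transcripts amplified, fluorescently labeled, restriction-digested and sized by capillary electrophoresis. Analysis: bidirectional fit relative to DMSO.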

[7] = ATG_SREBP_CIS: Attagene CIS-FACTORIAL HepG2 Assay for human Sterol Regulatory Element Binding (SREBP) (AID 2282962); details: HepG2 Attagene cis-factorial SREBP reporter, mRNA; actives raise or lower the signal
Procedure, shortened: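 HepG2 cells transiently transfected with multiplexed cis-promoter reporter units sensing endogenous transcription factors; reporter mRNA measured 24 h after dosing by RT-PCR, 6-FAM labeling, HpaI digestion and capillary electrophoresis. Bidirectional fit versus DMSO.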

[8] = biological target: Signal transducer and activator of transcription 3 (Homo sapiens) (UniProt P40763); test: ATG_STAT3_CIS: Attagene CIS-FACTORIAL HepG2 Assay for human Signal Transducer and Activator of Transcription 3 (STAT3) (AID 2282963); details: HepG2, Attagene cis-factorial STAT3 reporter transcription; actives raise or lower the signal
Sequence of Signal transducer and activator of transcription 3 (Homo sapiens) (P40763 whole entry, looked up): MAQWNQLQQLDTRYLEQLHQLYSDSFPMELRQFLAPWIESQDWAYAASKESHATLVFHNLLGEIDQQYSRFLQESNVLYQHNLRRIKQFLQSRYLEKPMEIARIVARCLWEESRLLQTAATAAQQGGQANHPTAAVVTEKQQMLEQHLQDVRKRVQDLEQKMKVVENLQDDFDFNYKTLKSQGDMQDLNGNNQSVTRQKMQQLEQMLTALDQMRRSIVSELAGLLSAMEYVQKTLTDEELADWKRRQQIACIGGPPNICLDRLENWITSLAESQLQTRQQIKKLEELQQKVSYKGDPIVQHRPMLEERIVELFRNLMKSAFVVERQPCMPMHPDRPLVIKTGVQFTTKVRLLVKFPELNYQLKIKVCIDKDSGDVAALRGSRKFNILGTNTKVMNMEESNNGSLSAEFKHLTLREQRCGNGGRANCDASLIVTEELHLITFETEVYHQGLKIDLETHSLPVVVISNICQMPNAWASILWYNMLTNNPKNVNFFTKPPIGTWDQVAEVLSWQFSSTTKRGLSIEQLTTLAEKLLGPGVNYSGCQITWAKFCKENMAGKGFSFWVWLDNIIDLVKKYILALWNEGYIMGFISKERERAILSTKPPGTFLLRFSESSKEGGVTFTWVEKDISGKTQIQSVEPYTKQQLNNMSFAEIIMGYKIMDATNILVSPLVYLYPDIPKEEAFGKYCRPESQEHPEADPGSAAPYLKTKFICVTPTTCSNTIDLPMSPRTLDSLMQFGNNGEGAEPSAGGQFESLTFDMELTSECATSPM
Procedure, shortened: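 Values derive from bidirectional fits relative to DMSO of reporter mRNA levels, measured by RT-PCR with capillary electrophoresis, in HepG2 cells carrying transiently transfected cis-regulated reporter units and exposed 24 h.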

[9] = ATG_TA_CIS: Attagene CIS-FACTORIAL HepG2 Assay for human TA Basal Promoter (AID 2282964); details: HepG2 Attagene CIS-factorial TA basal promoter reporter; actives raise or lower the signal
Procedure, shortened: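 Multiplexed mRNA reporter assay, HepG2, 24 h. Reporter cDNA amplified, 6-FAM primer-extended, HpaI-cut, CE-sized; DMSO = negative control and baseline.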

[10] = ATG_TCF_b_cat_CIS: Attagene CIS-FACTORIAL HepG2 Assay for human T-Cell-Factor with beta-catenin (TCF/b-cat) (AID 2282965); details: HepG2 TCF/beta-catenin cis-reporter transcription, actives raise or lower the signal
Procedure, shortened: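 HepG2, transient MRTU transfection, cis-element-driven reporters (endogenous TFs). 24 h compound exposure. Readout: reporter mRNA by RT-PCR + 6-FAM primer extension, HpaI digest, capillary electrophoresis. Gain/loss fit vs DMSO baseline.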

[11] = ATG_TAL_CIS: Attagene CIS-FACTORIAL HepG2 Assay for human TAL Basal Promoter (AID 2282966); details: HepG2 Attagene cis-factorial TAL promoter reporter; actives raise or lower the signal;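 further: background control endpoint measuring basal TAL promoter reporter mRNA not a specific factor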
Procedure, shortened: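 Steps: transfect HepG2 with multiple reporter transcription units; dose 24 h; isolate RNA, reverse-transcribe, PCR-amplify, label with 6-FAM, digest with HpaI; resolve by capillary electrophoresis. Bidirectional fitting against DMSO baseline.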

[12] = ATG_TGFb_CIS: Attagene CIS-FACTORIAL HepG2 Assay for human Transforming Growth Factor (TGF) (AID 2282967); details: HepG2 Attagene CIS TGFb reporter, mRNA transcription; actives raise or lower the signal
Procedure, shortened: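 Transcript-level reporter readout: HepG2 transfectants, 24 h exposure, RNA to cDNA, reporter-specific PCR, fluorescent primer extension, capillary sizing against ROX standards. Gain- or loss-of-signal relative to DMSO.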

[13] = ATG_VDRE_CIS: Attagene CIS-FACTORIAL HepG2 Assay for human Vitamin D Receptor Element (VDRE) (AID 2282968); details: HepG2 VDRE cis-reporter transcription, actives raise or lower the signal
Procedure, shortened: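 Cell-based multiplexed reporter format in human liver HepG2 cells, 24 h post-dose. Fluorescence from capillary electrophoresis of reporter cDNA gives the signal, with DMSO as negative control and baseline.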

[14] = biological target: X-box-binding protein 1 (Homo sapiens) (UniProt P17861); test: ATG_Xbp1_CIS: Attagene CIS-FACTORIAL HepG2 Assay for human X-box Binding Protein 1 (XBP1) (AID 2282972); details: HepG2 XBP1 cis-element reporter, Attagene multiplex; actives raise or lower the signal
Sequence of X-box-binding protein 1 (Homo sapiens) (P17861 whole entry, looked up): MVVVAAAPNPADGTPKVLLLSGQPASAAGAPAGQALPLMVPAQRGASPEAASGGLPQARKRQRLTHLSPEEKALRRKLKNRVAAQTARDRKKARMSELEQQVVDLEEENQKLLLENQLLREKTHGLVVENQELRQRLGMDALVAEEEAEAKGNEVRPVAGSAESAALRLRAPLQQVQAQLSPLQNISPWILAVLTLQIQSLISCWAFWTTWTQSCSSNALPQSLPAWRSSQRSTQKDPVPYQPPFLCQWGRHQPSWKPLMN
Procedure, shortened: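 HepG2 cells transiently transfected with multiple cis-element reporter units report endogenous TF activity; 24 h exposure, then reporter mRNA measured by RT-PCR, 6-FAM labelling, HpaI digestion and capillary electrophoresis. Bidirectional fitting versus DMSO.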

[15] = ATG_Sox_CIS: Attagene CIS-FACTORIAL HepG2 Assay for human SRY-box transcription factor (SOX) (AID 2282960); details: HepG2 Attagene cis-factorial SOX reporter, mRNA; actives raise or lower the signal
Procedure, shortened: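 Measures mRNA induction of a SOX1-associated reporter in HepG2 after 24 h dosing. Fluorescently labelled RT-PCR fragments are separated by capillary electrophoresis, and gain or loss relative to DMSO control is fitted.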

[16] = biological target: Nuclear receptor subfamily 1 group I member 3 (Homo sapiens) (UniProt Q14994); test: ATG_CAR_TRANS: Attagene TRANS-FACTORIAL HepG2 Assay for human Constitutive Androstane Receptor (CAR) (AID 2282969; active means hit-call score of the fitted dose curve at least 0.9, where 1 is the maximum;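 further: activators raise reporter mRNA above DMSO so AC50 marks induction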); details: HepG2 Attagene TRANS-FACTORIAL CAR reporter
Sequence of Nuclear receptor subfamily 1 group I member 3 (Homo sapiens) (Q14994 whole entry, looked up, the tested form may be a part): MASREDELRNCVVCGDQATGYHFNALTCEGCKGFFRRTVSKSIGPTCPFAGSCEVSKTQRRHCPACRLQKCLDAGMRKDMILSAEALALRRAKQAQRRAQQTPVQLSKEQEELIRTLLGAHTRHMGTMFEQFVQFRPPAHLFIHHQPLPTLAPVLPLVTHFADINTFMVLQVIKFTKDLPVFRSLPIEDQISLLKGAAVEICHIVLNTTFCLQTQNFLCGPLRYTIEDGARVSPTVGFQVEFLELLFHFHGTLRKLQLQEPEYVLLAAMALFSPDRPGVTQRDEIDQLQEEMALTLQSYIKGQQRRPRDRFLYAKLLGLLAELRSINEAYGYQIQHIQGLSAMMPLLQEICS
Procedure, shortened: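 HepG2 cells transiently transfected with GAL4-UAS reporter units; TRANS format reads activity of exogenous chimeric NR-Gal4 protein. After 24 h dosing, reporter mRNA quantified by RT-PCR, 6-FAM labelling and capillary electrophoresis; gain of signal fitted against DMSO.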

[17] = biological target: Estrogen receptor (Homo sapiens) (UniProt P03372); test: ATG_ERa_TRANS: Attagene TRANS-FACTORIAL HepG2 Assay for human Estrogen Receptor alpha (ERa) (AID 2282970; active means hit-call score of the fitted dose curve at least 0.9, where 1 is the maximum); details: HepG2 Attagene TRANS ERa GAL4 reporter, mRNA
Sequence of Estrogen receptor (Homo sapiens) (P03372 whole entry, looked up, the tested form may be a part): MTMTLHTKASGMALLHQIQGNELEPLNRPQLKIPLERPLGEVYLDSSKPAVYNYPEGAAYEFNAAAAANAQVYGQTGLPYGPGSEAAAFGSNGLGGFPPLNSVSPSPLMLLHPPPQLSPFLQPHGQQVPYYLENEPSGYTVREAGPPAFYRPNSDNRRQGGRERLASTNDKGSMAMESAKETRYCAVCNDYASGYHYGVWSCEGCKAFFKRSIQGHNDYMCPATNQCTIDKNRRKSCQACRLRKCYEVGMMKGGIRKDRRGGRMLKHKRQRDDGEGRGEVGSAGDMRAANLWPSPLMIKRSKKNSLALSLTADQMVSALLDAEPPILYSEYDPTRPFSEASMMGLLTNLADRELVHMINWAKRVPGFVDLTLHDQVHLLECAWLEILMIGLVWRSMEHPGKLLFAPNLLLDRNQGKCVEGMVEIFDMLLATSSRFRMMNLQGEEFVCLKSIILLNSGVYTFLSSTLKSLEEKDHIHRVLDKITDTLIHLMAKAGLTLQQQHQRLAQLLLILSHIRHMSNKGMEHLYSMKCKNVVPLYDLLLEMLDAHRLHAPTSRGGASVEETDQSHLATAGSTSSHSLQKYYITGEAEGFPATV
Procedure, shortened: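 Multiplexed cell-based reporter format in HepG2: chimeric ERa-Gal4 protein drives GAL4-UAS reporter transcription. Fluorescent reporter mRNA quantified by capillary electrophoresis 24 hours after dosing; endpoint fitted as signal gain against DMSO.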

[18] = biological target: Steroid hormone receptor ERR1 (Homo sapiens) (UniProt P11474); test: ATG_ERRa_TRANS: Attagene TRANS-FACTORIAL HepG2 Assay for human Estrogen-Related Receptor alpha (ERRa) (AID 2282971; active means hit-call score of the fitted dose curve at least 0.9, where 1 is the maximum); details: HepG2 Attagene TRANS reporter, ERRa transactivation
Sequence of Steroid hormone receptor ERR1 (Homo sapiens) (P11474 whole entry, looked up, the tested form may be a part): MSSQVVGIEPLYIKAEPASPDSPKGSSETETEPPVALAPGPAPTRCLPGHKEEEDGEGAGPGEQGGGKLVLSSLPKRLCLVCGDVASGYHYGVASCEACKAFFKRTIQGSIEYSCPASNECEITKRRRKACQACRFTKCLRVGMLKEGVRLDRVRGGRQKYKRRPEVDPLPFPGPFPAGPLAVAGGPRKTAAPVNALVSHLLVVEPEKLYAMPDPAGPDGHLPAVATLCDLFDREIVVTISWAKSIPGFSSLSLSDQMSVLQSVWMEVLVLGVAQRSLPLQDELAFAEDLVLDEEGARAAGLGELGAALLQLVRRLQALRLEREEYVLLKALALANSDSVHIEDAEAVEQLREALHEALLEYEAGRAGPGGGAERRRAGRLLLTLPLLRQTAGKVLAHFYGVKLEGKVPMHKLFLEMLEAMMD
Procedure, shortened: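 Signal gain relative to DMSO for an ERRa-Gal4 chimeric receptor, read as reporter mRNA by RT-PCR/capillary electrophoresis. Human HepG2 liver cells, transient multiplex reporter transfection, 24 h chemical exposure.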

[19] = ATG_M_19_TRANS: Attagene TRANS-FACTORIAL HepG2 Assay for M19 Transcription Factor (Internal Marker) (AID 2282974; active means hit-call score of the fitted dose curve at least 0.9, where 1 is the maximum); details: HepG2 Attagene TRANS-FACTORIAL M19 internal marker reporter
Procedure, shortened: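 Reporter mRNA induction was measured in transfected HepG2 cells 24 h after dosing. Endpoint fitted upward relative to DMSO and serves as a background control within the multiplexed TRANS panel.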

[20] = ATG_GAL4_TRANS: Attagene TRANS-FACTORIAL HepG2 Assay for GAL4 (Internal Marker) (AID 2282976; active means hit-call score of the fitted dose curve at least 0.9, where 1 is the maximum); details: HepG2 Attagene TRANS GAL4 internal marker reporter
Procedure, shortened: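 Liver HepG2 line bearing multiplexed GAL4-UAS reporter constructs; 24 h chemical treatment. Transcripts were quantified as fluorescent fragments on capillary electrophoresis after RT-PCR and HpaI cut, with activity fitted upward from DMSO.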

Compound: NC(=O)NN=Cc1ccc([N+](=O)[O-])o1
- outcome [1]: inactive
- outcome [2]: inactive
- outcome [3]: inactive
- outcome [4]: inactive
- outcome [5]: inactive
- outcome [6]: inactive
- outcome [7]: inactive
- outcome [8]: inactive
- outcome [9]: inactive
- outcome [10]: inactive
- outcome [11]: inactive
- outcome [12]: inactive
- outcome [13]: inactive
- outcome [14]: inactive

Compound: Cc1cccc(O)c1C
- outcome [1]: inactive
- outcome [2]: inactive
- AC50 [3]: 31.1 µM (active)
- outcome [3]: inactive
- outcome [4]: inactive
- outcome [5]: inactive
- outcome [15]: inactive
- outcome [6]: inactive
- outcome [7]: inactive
- outcome [8]: inactive
- outcome [9]: inactive
- outcome [10]: inactive
- outcome [12]: inactive
- outcome [13]: inactive
- outcome [16]: inactive
- AC50 [17]: 38.5 µM (active) and 46 µM (active)
- outcome [18]: inactive
- outcome [14]: inactive
- outcome [19]: inactive
- outcome [20]: inactive

Compound: O=C(Cl)C(F)(F)C(F)(F)C(F)(F)C(=O)Cl
- outcome [1]: inactive
- outcome [2]: inactive
- outcome [3]: inactive
- outcome [4]: inactive
- outcome [5]: inactive
- outcome [6]: inactive
- outcome [7]: inactive
- outcome [8]: inactive
- outcome [9]: inactive
- outcome [10]: inactive
- outcome [11]: inactive
- outcome [12]: inactive
- outcome [13]: inactive
- outcome [16]: inactive
- outcome [17]: inactive
- outcome [18]: inactive
- outcome [14]: inactive
- outcome [19]: inactive
- outcome [20]: inactive
